In all, about 69,000 compounds went through this assay and about 8,600 (12%) showed an effect of 50% or more. The list comes from a sample in which strong results are over-represented; it also holds similar structures and randomly drawn compounds.

The subject of this test is Plasmodium berghei. The test can be described thus: Screen against P. berghei liver stage (PbLuc), transformed with Luciferase, at 10uM. The conditions noted are these: tested at 10 uM. It is filed as functional, HepG2.
As for `CN(CC(=O)N(C)C1CC1)C1CCN(c2ccc(Cl)cc2)CC1`, the INHIBITION was determined as 29%.

Regarding `Cc1cc(F)ccc1S(=O)(=O)NCc1[nH]ncc1Br`, the INHIBITION is reported as -3.14%.

Turning to `O=S(=O)(N1CCCCC1)N1CCc2nc(C3CCNCC3)ncc2C1`, the INHIBITION amounted to 22.2%.

As to `COc1ccc(COCC(=O)NC2CCc3nc(C)cn3C2)cc1` (configuration not stated), the INHIBITION was 21.7%.

On to `COCCC1COC2(CCN(C(=O)c3ccncc3)CC2)C1` (configuration not stated), for which the INHIBITION stood at 74.2%.

As for `CN1CCCc2c1nc1c(c2N)CCCC1`, the INHIBITION was determined as 7.38%.

In the case of `CC(C(=O)N1CCCN(Cc2cnn(C)c2)CC1)n1ccnc1` (configuration not stated), the INHIBITION was found to be 48.1%.

Regarding `COCCn1cc(NC(=O)NCC2CCN(c3ccccc3)C2)cn1` (configuration not stated), the INHIBITION is on record as 22.8%.

Turning to `COCCN(C)C(=O)Nc1cc2c(cc1SC)OCCO2`, the INHIBITION is reported as -34%.

Regarding `CC(C)n1c2ccccc2c2c1cc(C(=O)NC1CC1)n2C(=O)N(C)C`, the INHIBITION amounted to 60.2%.

As to `CC(C)C(C)(C#N)NC(=O)CN1CCCN(Cc2ccccc2F)CC1` (configuration not stated), the INHIBITION was 82.4%.

`O=c1[nH]c(-c2ccncc2)ncc1-c1ccnc(NC2CCCCC2)n1`: the INHIBITION amounted to 1.11%.

`CN(C)C(=O)NC1COC2(CCN(Cc3ccco3)CC2)C1` (configuration not stated): the INHIBITION stood at 27.6%.

As to `CCc1cnc(CN2CCC(O)(c3cc(OC)cc(OC)c3)CC2)o1`, the INHIBITION is 11.3%.

On to `CC(=O)Nc1ccc(-c2cn(CCn3c(C)cc(C)nc3=O)nn2)cc1`, for which the INHIBITION amounted to -31.1%.

Regarding `Cc1cccc(C(=O)N2CCCC(c3noc(C)n3)C2)n1` (configuration not stated), the INHIBITION was determined as 4.71%.

Turning to `CN(C)c1nc2cn(C3CC(C)(C)NC(C)(C)C3)c(=O)c-2c[nH]1`, the INHIBITION is listed as 20.1%.

Consider `CC1CCN(c2ccc3c(-c4ncc(C(=O)O)s4)noc3c2)CC1`, for which the INHIBITION is given as 23.1%.

With `Cc1ccc(CNC(=O)CN(CCC(N)=O)c2ccc(F)cc2)cc1`, the INHIBITION came out at 16%.

`CCc1nc(NS(=O)(=O)c2ccc(F)cc2Cl)no1`: the INHIBITION is given as 56.1%.

For the compound `Oc1cc(C2CCCCN2C2CCCC2)nc(-c2cccnc2)n1` (configuration not stated), the INHIBITION is 15.5%.

Turning to `CCS(=O)(=O)CCN1CCN(C2CCC(C(C)C)CC2)CC1` (configuration not stated), the INHIBITION stood at 13.8%.

For the compound `CCC(C)(N)c1nc(=O)c(C(C)C)c(C)[nH]1` (configuration not stated), the INHIBITION was 24.8%.

`O=C(N1CCOCC1)N1C[C@@H]2CC[C@H]1CN(C1Cc3ccccc3C1)C2`: the INHIBITION was determined as -43.5%.

For the compound `Cc1nc(C)n(CC2CCCN(c3ncnc4ccsc34)C2)n1` (configuration not stated), the INHIBITION is listed as 83.1%.

Regarding `CCn1cnnc1C1CCN(C(=O)c2cc(C)n(CC)c2C)CC1`, the INHIBITION is listed as -10.6%.

On to `CC(CNC(=O)CCc1ccco1)N1CCc2sccc2C1` (configuration not stated), for which the INHIBITION stood at 42.5%.

Regarding `Cc1ccccc1CSc1nc(N)cc(N2CCCC(C(N)=O)C2)n1` (configuration not stated), the INHIBITION was 41.3%.

On to `Cc1c[nH]nc1C1CN(c2ncccn2)CCO1` (configuration not stated), for which the INHIBITION is recorded as 14.575%.

In the case of `CCNC(=O)NC(=O)C(C)Nc1ccccc1OCCOC` (configuration not stated), the INHIBITION was 29.8%.

For the compound `CCC(=O)N1CCC(O)(c2ncc(OC)nc2OC)CC1`, the INHIBITION is on record as 0.0932%.

On to `CCn1cc(CN2CCN(Cc3cc(C)cc(C)c3)C(=O)C2)cc1C#N`, for which the INHIBITION is recorded as -17.8%.

Regarding `COCC(=O)N1CCC2(CCN(Cc3ccc(C)cc3)CC2)CC1`, the INHIBITION is 10.5%.

Consider `COCc1cnc2n1CCN(C(=O)c1ccc3ccccc3n1)C2C` (configuration not stated), for which the INHIBITION was determined as 61.1%.

In the case of `CC(C)CCN1C[C@@H]2C[C@H](C(=O)Nc3ccccc3)[C@H](C1)O2`, the INHIBITION is 33%.

Consider `CC(C)c1nn(C)c(N(C)C)c1CNCCC(=O)NC1CCCC1`, for which the INHIBITION was found to be 35.8%.

For `COCCN1CCC2(CC1)CN(C(=O)c1ccco1)CCO2`, the INHIBITION came to 51.9%.

Regarding `CC(=O)N1CCc2ncn(C)c2C1C(=O)N1CCCC1` (configuration not stated), the INHIBITION turned out to be 45.8%.

In the case of `Cc1nc(C2(O)CCCNCC2)sc1CCOc1ccc(F)c(F)c1` (configuration not stated), the INHIBITION was 46%.

With `O=C(Cn1cccnc1=O)NC(Cc1ccsc1)c1nccs1` (configuration not stated), the INHIBITION worked out at 29.3%.

Consider `COc1ccccc1CN1C[C@@H](F)[C@@H](OCc2nc3ncccc3[nH]2)C1`, for which the INHIBITION worked out at 50.7%.

`Cc1ccsc1C(=O)NCc1cccnc1N(C)CCc1ccccn1`: the INHIBITION is 9.91%.

As for `COc1ccccc1CN1C(=O)O[C@@H]2CN(S(=O)(=O)N(C)C)C[C@@H]21`, the INHIBITION worked out at 7.97%.

`O=C(N1CCCC1)C12CC(CN1Cc1nccs1)C2`: the INHIBITION was -2.03%.

Turning to `CC(C)c1nccn1C1CCCN(C(=O)c2ccnc(N(C)C)c2)C1` (configuration not stated), the INHIBITION was 42.9%.

Take `CC(C)N1CCc2ncn(C)c2C1C(=O)N1CCOCC1` (configuration not stated): the INHIBITION was 29%.

Take `CSc1ncc(C(=O)N(C)C(C)Cc2ccccn2)cn1` (configuration not stated): the INHIBITION came out at -1.16%.

On to `Cc1nc(-c2ccsc2)ccc1C(=O)NCC(C)N1CCOCC1` (configuration not stated), for which the INHIBITION is reported as -24.275%.

On to `CN(Cc1cnccn1)C(=O)c1ccnc(OC2CCC2)c1`, for which the INHIBITION came out at 36.3%.

Regarding `CCCNC(=O)c1nn(CC)cc1Cl`, the INHIBITION is 24.2%.

Consider `Cc1cc2c(cc1Cl)C=CC1(CCN(C(=O)N3CCOCC3)CC1)O2`, for which the INHIBITION was 89.9%.

On to `Cc1ccc(-c2noc(CN3CCOC(Cn4cccn4)C3)n2)cc1` (configuration not stated), for which the INHIBITION turned out to be 48.6%.

Source of the values: ChEMBL document CHEMBL4513216, “Probing the Open Global Health Chemical Diversity Library for Multistage-Active Starting Points for Next-Generation Antimalarials” (ACS Infect Dis, 2020).
